Assay outcomes: PubChem, University of Kansas High Throughput Screening Laboratory
Rows were chosen to be rich in hits. Some 3.6% of all compounds tested hit in one or more screens of this group.
mHTT-CaM PPI inh – mHTT-calmodulin interaction abrogation; AlphaScreen His-mHTT/GST-CaM binding, luminescence; AID 1671202; P42858; actives 3.6% (n = 190,000); inhibition, % at 15 µM;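 also: 0% = both proteins with DMSO and 100% = one protein alone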
Target sequence (P42858 whole entry, looked up, stated change not applied): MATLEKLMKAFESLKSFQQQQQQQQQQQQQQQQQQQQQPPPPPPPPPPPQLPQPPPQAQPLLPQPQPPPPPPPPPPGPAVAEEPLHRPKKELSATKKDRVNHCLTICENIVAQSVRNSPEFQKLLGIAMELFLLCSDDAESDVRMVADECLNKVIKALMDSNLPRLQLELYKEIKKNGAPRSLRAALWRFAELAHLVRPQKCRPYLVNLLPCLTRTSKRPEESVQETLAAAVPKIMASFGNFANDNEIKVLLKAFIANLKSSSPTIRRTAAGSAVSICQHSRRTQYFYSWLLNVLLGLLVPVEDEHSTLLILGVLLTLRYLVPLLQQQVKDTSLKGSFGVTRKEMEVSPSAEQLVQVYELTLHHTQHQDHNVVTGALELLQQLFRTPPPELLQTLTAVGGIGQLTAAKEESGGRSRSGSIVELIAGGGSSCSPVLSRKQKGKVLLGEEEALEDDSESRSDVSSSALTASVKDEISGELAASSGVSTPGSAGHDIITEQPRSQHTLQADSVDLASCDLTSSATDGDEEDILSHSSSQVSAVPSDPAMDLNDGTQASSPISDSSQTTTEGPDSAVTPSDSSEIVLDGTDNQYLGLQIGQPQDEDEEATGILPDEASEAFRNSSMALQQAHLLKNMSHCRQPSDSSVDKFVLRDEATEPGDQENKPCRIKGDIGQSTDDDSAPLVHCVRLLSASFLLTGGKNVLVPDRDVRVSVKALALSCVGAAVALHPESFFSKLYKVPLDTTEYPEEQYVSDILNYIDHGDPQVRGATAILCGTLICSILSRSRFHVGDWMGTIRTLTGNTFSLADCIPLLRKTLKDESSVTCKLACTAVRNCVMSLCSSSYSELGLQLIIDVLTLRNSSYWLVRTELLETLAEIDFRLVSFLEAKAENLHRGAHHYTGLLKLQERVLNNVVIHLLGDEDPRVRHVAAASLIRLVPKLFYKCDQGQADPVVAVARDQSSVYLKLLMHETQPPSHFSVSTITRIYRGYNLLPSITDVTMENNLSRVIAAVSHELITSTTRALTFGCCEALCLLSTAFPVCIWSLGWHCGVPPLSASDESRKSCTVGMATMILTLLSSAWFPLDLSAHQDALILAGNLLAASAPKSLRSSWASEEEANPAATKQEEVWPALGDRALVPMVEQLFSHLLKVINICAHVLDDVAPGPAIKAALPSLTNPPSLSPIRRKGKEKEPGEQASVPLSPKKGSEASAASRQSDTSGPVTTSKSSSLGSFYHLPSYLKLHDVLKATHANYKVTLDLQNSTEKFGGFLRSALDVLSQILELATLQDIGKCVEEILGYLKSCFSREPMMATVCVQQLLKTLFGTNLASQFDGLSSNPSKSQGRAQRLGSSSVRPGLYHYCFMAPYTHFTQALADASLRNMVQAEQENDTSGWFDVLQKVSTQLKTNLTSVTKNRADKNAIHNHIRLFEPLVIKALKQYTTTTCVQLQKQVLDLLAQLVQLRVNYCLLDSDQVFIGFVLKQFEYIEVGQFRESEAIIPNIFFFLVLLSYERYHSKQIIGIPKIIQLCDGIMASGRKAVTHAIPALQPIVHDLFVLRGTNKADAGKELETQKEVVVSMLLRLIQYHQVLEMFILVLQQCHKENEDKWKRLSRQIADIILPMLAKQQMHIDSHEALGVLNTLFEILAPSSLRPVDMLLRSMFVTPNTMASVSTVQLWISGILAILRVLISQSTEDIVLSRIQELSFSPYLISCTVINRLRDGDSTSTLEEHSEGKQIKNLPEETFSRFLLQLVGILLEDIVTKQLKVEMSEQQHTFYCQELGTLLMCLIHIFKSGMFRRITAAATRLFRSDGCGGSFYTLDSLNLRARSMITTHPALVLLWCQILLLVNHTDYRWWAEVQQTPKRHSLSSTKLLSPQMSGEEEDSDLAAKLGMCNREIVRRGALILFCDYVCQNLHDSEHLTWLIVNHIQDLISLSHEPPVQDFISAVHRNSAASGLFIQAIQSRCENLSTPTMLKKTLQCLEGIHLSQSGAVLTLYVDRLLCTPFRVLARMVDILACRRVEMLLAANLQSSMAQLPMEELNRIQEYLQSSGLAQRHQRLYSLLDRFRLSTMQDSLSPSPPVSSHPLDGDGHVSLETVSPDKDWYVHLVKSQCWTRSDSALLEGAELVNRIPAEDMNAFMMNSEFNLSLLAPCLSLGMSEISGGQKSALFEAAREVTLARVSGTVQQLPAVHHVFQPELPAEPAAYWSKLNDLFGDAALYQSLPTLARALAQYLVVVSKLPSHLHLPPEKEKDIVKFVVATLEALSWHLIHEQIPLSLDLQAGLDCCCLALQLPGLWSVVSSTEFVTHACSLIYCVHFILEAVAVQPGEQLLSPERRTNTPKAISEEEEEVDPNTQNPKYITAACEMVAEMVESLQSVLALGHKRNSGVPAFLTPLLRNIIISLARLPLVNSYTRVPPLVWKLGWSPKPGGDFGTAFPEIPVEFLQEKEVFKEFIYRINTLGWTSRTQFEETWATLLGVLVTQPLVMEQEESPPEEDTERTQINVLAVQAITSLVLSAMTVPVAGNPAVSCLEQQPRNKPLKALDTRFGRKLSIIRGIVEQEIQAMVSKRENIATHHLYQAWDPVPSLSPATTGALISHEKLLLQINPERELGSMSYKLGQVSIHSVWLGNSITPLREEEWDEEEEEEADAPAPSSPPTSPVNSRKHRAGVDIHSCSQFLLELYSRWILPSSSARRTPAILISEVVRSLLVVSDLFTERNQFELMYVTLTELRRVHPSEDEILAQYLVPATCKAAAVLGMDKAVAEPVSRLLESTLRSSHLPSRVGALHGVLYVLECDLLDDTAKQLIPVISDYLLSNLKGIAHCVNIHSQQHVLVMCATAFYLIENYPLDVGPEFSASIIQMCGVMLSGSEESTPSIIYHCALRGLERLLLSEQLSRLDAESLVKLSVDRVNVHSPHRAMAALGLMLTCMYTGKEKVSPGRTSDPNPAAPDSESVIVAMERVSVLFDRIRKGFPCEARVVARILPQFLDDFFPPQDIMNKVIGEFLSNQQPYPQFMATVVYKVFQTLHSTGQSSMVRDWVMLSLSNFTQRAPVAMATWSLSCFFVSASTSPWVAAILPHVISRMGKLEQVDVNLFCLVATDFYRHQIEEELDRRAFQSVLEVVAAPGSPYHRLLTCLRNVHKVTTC
Pf apPOL inh – Pf-apPOL DNA polymerase inhibition | actives 0.25% (n = 210,000) | Recombinant Pf-apPOL, molecular beacon fluorescence, 1.5 h | inhibition, % at 10 µM
* marks the source's active call; other numbers are inactive results; i = inactive; · = no result given. Rule as the data show it: active = inhibition above about 50%; inactive = the rest.

SMILES	mHTT-CaM PPI inh	Pf apPOL inh
COc1ccc(-c2ccc(C3C(C#N)=C(N)OC4=C3C(=O)CC(C)(C)C4)o2)cc1 (configuration not stated)	15.7	-3.3
O=C1C=CC(=O)C(C2=C3C(=O)N(CCc4c[nH]c5ccccc45)CC(=O)N3CCC2)=C1	63.0*	-2.9
Cc1ccnc(N2CCC(C(=O)NCC3CCN(Cc4cccc(Cl)c4)CC3)CC2)n1	6.8	3.5
CC(C)C(=O)Oc1coc(CSc2nnc(NC(=O)c3cccs3)s2)cc1=O	82.4*	73.8*
COc1ccccc1[C@@H]1C(c2cccc(Cl)c2)=NN(c2ccccc2)[C@H]1C(=O)N1CCOC1=O	-109.3	-4.8
CCn1c(SC)nnc1-c1nn(C)c2c1CN(C(=O)CCc1ccc(OC)cc1)CC2	6.1	-0.5
CCCN1CC=C2C(C#N)=C(N)C(C#N)(C#N)C(c3ccccc3Cl)C2C1 (configuration not stated)	38.0	-1.5
Clc1ccc(C2CC(c3cccc(Br)c3)Nc3ncnn32)cc1 (configuration not stated)	53.0*	-2.5
NC(=S)N/N=C/c1c2ccccc2cc2ccccc12	i	·
CC(C)(C)n1nc2c(c1NC(=O)c1cc([N+](=O)[O-])ccc1Cl)CSC2	11.0	-0.7
COc1ccc(/C=C2/C(=O)N(c3ccc(Cl)c(Cl)c3)N=C2C)cc1[N+](=O)[O-]	12.0	2.3
COCc1cc(C)nc2sc(C(O)c3ccccc3)c(NC(=O)c3ccccc3)c12 (configuration not stated)	2.0	-1.3
N#C/C(=C\c1ccc(O)c(O)c1)c1nc(-c2cccc([N+](=O)[O-])c2)cs1	66.4*	1.0
Cc1cc(C)c(C(=O)N2CCC(CC(=O)NCCCN3CCN(C)CC3)CC2)[nH]1	-1.9	-2.2
Cc1cccc(C(=O)Nc2ccc3c(c2)Sc2ncccc2C(=O)N3C)c1	64.8*	-3.1
COc1ccc(C)cc1NC(=O)C1CCCN(C(=O)c2cccc(C(F)(F)F)c2)C1 (configuration not stated)	32.8	4.5
O=C(Nc1ccc2c(c1)OCO2)c1cnn2c1NC(c1cccs1)CC2C(F)(F)F (configuration not stated)	7.0	75.9*
CCCC(=O)NC(c1cccc([N+](=O)[O-])c1)c1ccc2cccnc2c1O (configuration not stated)	99.0*	-4.1
CCCN1CCc2nc(N3CCN(c4ccccc4F)CC3)ncc2C1	14.7	-3.5
CCOc1ccc(C2=CC(c3ccc(Cl)cc3)n3nnnc3N2)cc1 (configuration not stated)	-12.0	-7.0
CCn1c(=O)c(N2CCN(C(=O)COc3ccc(Cl)cc3C)CC2)nc2ccncc21	60.8*	4.4
COCCN1C(=O)CCc2cc(NC(=O)c3cc(C)cc(C)c3)ccc21	20.8	-3.4
O=C(Oc1ccc2c(c1)OC(=Cc1ccco1)C2=O)c1ccccc1Br	-1.9	-6.1
COc1ccc(OC)c(C=C2SC(=S)N(C(C(=O)O)C(C)C)C2=O)c1 (configuration not stated)	51.1*	-38.5
N#CC1=C2NC(=O)c3c(sc4c3CCCCC4)N2C2=C(C(=O)CCC2)C1c1cccnc1 (configuration not stated)	37.0	-0.4
SMILES	mHTT-CaM PPI inh	Pf apPOL inh
O=C(Nc1ccc(F)cc1)C1CC(=O)N(CCc2c[nH]c3ccc(F)cc23)C1 (configuration not stated)	-1.3	-0.1
O=C(CC1CCCCC1)NCc1ccc2[nH]c3c(c2c1)CCCC3	91.8*	-5.0
O=C(NC1CCCCCCC1)C1c2cccn2CC(=O)N1CCc1ccccc1 (configuration not stated)	33.0	-2.3
OC(CN1CCN(c2ccccc2)CC1)Cn1c2ccccc2c2ccccc21 (configuration not stated)	12.0	-5.2
O=C1Nc2ccccc2CCC1NCc1ccccn1 (configuration not stated)	71.4*	-13.3
Cc1ccc(CN2CC34C=CC(O3)C(C(=O)OC(C)C)C4C2=O)cc1 (configuration not stated)	-3.4	3.5
CC(C)NC(=O)c1csc(-c2cccc(OC(C)C)c2)n1	-13.5	-0.9
O=C(Nc1ccc(N2S(=O)(=O)c3ccccc3S2(=O)=O)cc1)C1CCCCC1	14.0	-7.4
Brc1ccc(CNc2cc3c(cc2Br)OCCO3)cc1	79.0*	-13.4
COc1ccc(C(C[N+](=O)[O-])Sc2cccc3cccnc23)cc1 (configuration not stated)	100.0*	-4.2
CN(CC(=O)Nc1ccc(F)c(Cl)c1)S(=O)(=O)c1ccc2[nH]c3c(c2c1)CCCC3	65.9*	-6.6
O=C(Nc1nnc(COc2ccccc2)o1)c1ccccn1	0.1	-9.2
CC1=NN(c2ccccc2)C(=O)/C1=C/c1cccc(Oc2ccccc2)c1	52.0*	3.3
Fc1cccc(Cl)c1C=Cc1cnc2ccccc2n1	·	-2.2
Brc1ccc(C2C=C(c3cccs3)Nc3ncnn32)cc1 (configuration not stated)	17.0	-3.2
Cn1nc(COCc2ccccc2)c2c1CCN(S(=O)(=O)c1ccccc1F)C2	-9.9	0.7
Cc1ccc(-n2nc3c(c2NC(=O)c2ccc([N+](=O)[O-])cc2)CSC3)c(C)c1	50.0*	-4.7
C=CCSc1nnc(-c2ccc(NC(=O)c3ccccc3F)cc2)n1C	4.3	-0.4
Brc1ccc2[nH]c3c(c2c1)CCCC3NCc1ccccc1 (configuration not stated)	100.3*	-1.2
CCOc1cc(O)c(-c2n[nH]c(C)c2-c2ccc(F)cc2)cc1CC	46.6	-3.7
O=C1NC(=O)C(=CC(=O)N2CCCCC2)S1	1.3	-4.2
CCCn1cc2c3c(cccc31)CN(C(=O)COc1ccc(F)cc1)CC2	54.8*	-3.0
Cn1nc(-c2nc(Cc3ccccc3)no2)c2c1CCN(C(=O)c1ccoc1)C2	2.2	-1.6
CN(C)c1ccc(-c2ncnn2-c2ccc([N+](=O)[O-])cc2)cc1	-2.0	3.1
CCOC(=O)N1CCN(C(c2ccc(SC)cc2)c2c(O)cc(C)n(CC)c2=O)CC1 (configuration not stated)	69.2*	10.9
SMILES	mHTT-CaM PPI inh	Pf apPOL inh
O=C(CN1CCOCC1)N1N=C(c2ccccc2)CC1c1ccc(Cl)cc1 (configuration not stated)	38.6	-2.8
O=C(CCC(=O)N1CC2CCCN2c2ccccc21)NCCc1ccccc1Cl (configuration not stated)	53.5*	-3.1
COc1ccc(N2CCN(C(=O)c3ccnc(-c4cccs4)c3)CC2)cc1	50.0*	-1.7
COCCN=C1Nc2ccccc2NC12CCCN(C(=O)Nc1ccc(OC)cc1)C2 (configuration not stated)	99.8*	-5.5
CCOc1ccc(NC(=O)C2CN(S(=O)(=O)c3cccnc3)CC23CCCCC3)cc1 (configuration not stated)	52.2*	-1.2
O=C(CSc1cn(Cc2ccc(Cl)cc2)c2ccccc12)N1CCOCC1	72.0*	-2.6
COc1ccc(C2CC(=O)Oc3c(C(CCN4CCCC(C)C4)c4ccc(N(C)C)cc4)c(OC)cc(OC)c32)cc1 (configuration not stated)	100.8*	-6.1
Cc1ccc(N2CC(NS(C)(=O)=O)CC2=O)cc1C (configuration not stated)	-16.8	-7.7
O=c1c(=O)n(-c2ccc3c(c2)OCCO3)ccn1Cc1cccc(Cl)c1	-3.4	4.5
Cc1ccc2c(Nc3cccc(Cl)c3)c(-c3nc(C)no3)cnc2n1	13.1	-2.7
COc1ccc(C(=O)NCC2(c3ccccc3)CCOCC2)c(OC)c1	7.0	2.0
COc1ccc(-c2nc3n(n2)C(c2ccc(OC)c(OC)c2)C2=C(CCCC2=O)N3)cc1 (configuration not stated)	16.3	-0.8
CCN(CC)CCCNC(=O)CC1CCN(C(=O)c2ccc(C)cc2)CC1	5.8	-2.2
CCNC(=O)c1cc2sc(C)cc2n1CC	-2.0	-6.2
